From PubChem BioAssay (EPA / NIEHS)
Active and inactive are the calls of the source. Rule for the calls: active = hit-call score of the fitted dose curve at least 0.9, where 1 is the maximum; inactive = score below 0.9.

Columns and labels:
[1] = read-out: Interleukin-6 (IL6), IL6 (gene 3569); assay: BSK_CASM3C_IL6: BioMAP Diversity Plus: CASM3C Assay for Interleukin-6 (IL6) Biomarker Activity for (AID 2283040); details: primary human coronary artery smooth muscle cells; actives raise or lower the signal
[2] = read-out: Tissue plasminogen activator (tPA), PLAT (gene 5327); assay: BSK_BE3C_tPA: BioMAP Diversity Plus: BE3C Assay for Tissue plasminogen activator (tPA) Biomarker Activity (AID 2283041); details: primary human bronchial epithelial cells; actives raise or lower the signal
Procedure, shortened: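 Primary human bronchial epithelial cells in the BE3C system, exposed to compound for 24 h. tPA was quantified by ELISA; DMSO served as baseline, with gain or loss of signal fitted. Cytotoxicity checked in parallel cultures by SRB total-protein staining.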

[3] = read-out: Interleukin-8 (IL8), CXCL8 (gene 3576); assay: BSK_CASM3C_IL8: BioMAP Diversity Plus: CASM3C Assay for Interleukin-8 (IL8) Biomarker Activity (AID 2283042); details: primary human coronary artery smooth muscle cells; actives raise or lower the signal;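 note: IL-8 protein level quantified by ELISA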
[4] = read-out: Human Leukocyte Antigen - DR isotype (HLADR), HLA-DRA (gene 3122); assay: BSK_CASM3C_HLADR: BioMAP Diversity Plus: CASM3C Assay for Human Leukocyte Antigen - DR isotype (HLADR) Biomarker Activity (AID 2283043); details: primary human coronary artery smooth muscle cells; actives raise or lower the signal;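 note: cell-surface HLA-DR protein level quantified by ELISA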
[5] = read-out: Macrophage colony-stimulating factor (MCSF), CSF1 (gene 1435); assay: BSK_CASM3C_MCSF: BioMAP Diversity Plus: CASM3C Assay for Macrophage colony-stimulating factor (MCSF) Biomarker Activity (AID 2283044); details: primary human coronary artery smooth muscle cells; actives raise or lower the signal;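 note: M-CSF protein amount quantified by ELISA after 24 h exposure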
[6] = read-out: Low-density lipoprotein receptor (LDLR), LDLR (gene 3949); assay: BSK_CASM3C_LDLR: BioMAP Diversity Plus: CASM3C Assay for Low-density lipoprotein receptor (LDLR) Biomarker Activity (AID 2283045); details: primary human coronary artery smooth muscle cells; actives raise or lower the signal;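 note: LDLR protein level on the cell surface quantified by ELISA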
[7] = read-out: Monocyte Chemoattractant Protein-1 (MCP1), CCL2 (gene 6347); assay: BSK_CASM3C_MCP1: BioMAP Diversity Plus: CASM3C Assay for Monocyte Chemoattractant Protein-1 (MCP1) Biomarker Activity (AID 2283046); details: primary human coronary artery smooth muscle cells; actives raise or lower the signal;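 note: MCP-1 level quantified by ELISA 24 h after dosing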
[8] = BSK_CASM3C_Proliferation: Cell Proliferation Assessment in the BioMAP Diversity Plus: CASM3C Assay (AID 2283047); details: primary human coronary artery smooth muscle cells;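 note: sulforhodamine B total protein stain as relative cell number at 560 nm; sub-confluent cells exposed 48 h before staining; fitted both ways against DMSO so gain or loss of cell number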
[9] = read-out: Monokine induced gamma interferon (MIG), CXCL9 (gene 4283); assay: BSK_CASM3C_MIG: BioMAP Diversity Plus: CASM3C Assay for Monokine induced gamma interferon (MIG) Biomarker Activity (AID 2283048); details: primary human coronary artery smooth muscle cells; actives raise or lower the signal;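 note: MIG protein level measured by ELISA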
[10] = read-out: serum amyloid A (SAA), SAA1 (gene 6288); assay: BSK_CASM3C_SAA: BioMAP Diversity Plus: CASM3C Assay for serum amyloid A (SAA) Biomarker Activity (AID 2283049); details: primary human coronary artery smooth muscle cells; actives raise or lower the signal;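 note: SAA protein level quantified by ELISA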
[11] = BSK_CASM3C_SRB: Viability Assessment in the BioMAP Diversity Plus: CASM3C Assay (AID 2283050); details: primary human coronary artery smooth muscle cells
[12] = read-out: Thrombomodulin, THBD (gene 7056); assay: BSK_CASM3C_Thrombomodulin: BioMAP Diversity Plus: CASM3C Assay for Thrombomodulin Biomarker Activity (AID 2283051); details: primary human coronary artery smooth muscle cells; actives raise or lower the signal;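 note: thrombomodulin protein level measured by ELISA 24 h after dosing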
[13] = read-out: Tissue Factor, F3 (gene 2152); assay: BSK_CASM3C_TissueFactor: BioMAP Diversity Plus: CASM3C Assay for Tissue Factor Biomarker Activity (AID 2283052); details: primary human coronary artery smooth muscle cells; actives raise or lower the signal;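 note: cell surface tissue factor protein level read by ELISA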
[14] = read-out: Interferon-gamma inducible Protein 10 (IP10), CXCL10 (gene 3627); assay: BSK_hDFCGF_IP10: BioMAP Diversity Plus: hDFCGF Assay for Interferon-gamma inducible Protein 10 (IP10) Biomarker Activity (AID 2283053); details: primary human foreskin fibroblasts; actives raise or lower the signal
Procedure, shortened: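 Primary human foreskin fibroblasts exposed to chemicals for 24 h. IP-10 measured by ELISA; changes fitted bidirectionally against DMSO baseline.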

[15] = read-out: Urokinase-type plasminogen activator receptor (uPAR), PLAUR (gene 5329); assay: BSK_CASM3C_uPAR: BioMAP Diversity Plus: CASM3C Assay for Urokinase-type plasminogen activator receptor (uPAR) Biomarker Activity (AID 2283054); details: primary human coronary artery smooth muscle cells; actives raise or lower the signal;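 note: cell-surface uPAR protein level quantified by ELISA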
[16] = read-out: Vascular cell adhesion molecule 1 (VCAM1), VCAM1 (gene 7412); assay: BSK_CASM3C_VCAM1: BioMAP Diversity Plus: CASM3C Assay for Vascular cell adhesion molecule 1 (VCAM1) Biomarker Activity (AID 2283055); details: primary human coronary artery smooth muscle cells; actives raise or lower the signal;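 note: VCAM-1 protein level quantified by ELISA on the cells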
[17] = read-out: Collagen III, COL3A1 (gene 1281); assay: BSK_hDFCGF_CollagenIII: BioMAP Diversity Plus: hDFCGF Assay for Collagen III Biomarker Activity (AID 2283056); details: primary human foreskin fibroblasts; actives raise or lower the signal
Procedure, shortened: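 ELISA readout of Collagen III in human dermal (foreskin) fibroblasts, taken 24 h post-treatment. Gain or loss relative to DMSO vehicle fitted in both directions.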

[18] = read-out: Epidermal growth factor receptor (EGFR), EGFR (gene 1956); assay: BSK_hDFCGF_EGFR: BioMAP Diversity Plus: hDFCGF Assay for Epidermal growth factor receptor (EGFR) Biomarker Activity (AID 2283057); details: primary human foreskin fibroblasts; actives raise or lower the signal
Procedure, shortened: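 Primary human foreskin fibroblasts (hDFCGF system), sampled 24 h after dosing; EGFR quantified by ELISA. Bidirectional fit relative to DMSO baseline; SRB total-protein staining in parallel cultures for cytotoxicity.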

[19] = read-out: Interleukin-8 (IL8), CXCL8 (gene 3576); assay: BSK_hDFCGF_IL8: BioMAP Diversity Plus: hDFCGF Assay for Interleukin-8 (IL8) Biomarker Activity (AID 2283058); details: primary human foreskin fibroblasts; actives raise or lower the signal
Procedure, shortened: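 IL-8 levels read by ELISA at 24 hours after dosing human skin fibroblast cultures. Parallel SRB staining assessed overt cytotoxicity, and gain or loss of signal was fitted against DMSO control.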

[20] = BSK_hDFCGF_Proliferation: Cell Proliferation Assessment in the BioMAP Diversity Plus: hDFCGF Assay (AID 2283059); details: primary human foreskin fibroblasts;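 note: curves fitted for both rise and fall of signal versus DMSO baseline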
Procedure, shortened: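 Primary human foreskin fibroblasts, sub-confluent; […]; 10% TCA fix, 0.1% SRB stain, A560 total protein. Gain/loss fitted bidirectionally vs DMSO control.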

Measured: AC50

O=C(N[C@@H](Cc1ccccc1)[C@@H](O)C(=O)N1C[C@@H](O)[C@@H](O)C1)c1cc2cc(Cl)ccc2[nH]1
inactive: all assays above

O=[N+]([O-])C(CO)(CO)CO
active: [20] 14.1 µM
inactive: all other assays above

Cc1ccc(Cl)cc1
active: [20] 0.148 µM
inactive: all other assays above

O=C(O)Cc1ccccc1Nc1c(Cl)cccc1Cl
active: [17] 20 µM | [20] 20 µM
inactive: all other assays above

FC(F)(F)C(F)(F)C(F)(F)C(F)(F)C(F)(F)C(F)(F)CCI
inactive: all assays above

Nc1ccc2c(c1)C(=O)c1ccccc1C2=O
active: [8] 14.3 µM | [15] 20 µM | [20] 4.98 µM
not listed: [7]
inactive: all other assays above

CCCCCCCCCCCCCCCCCC(=O)O
active: [8] 8.81 µM
not listed: [11]
inactive: all other assays above

CCCCCCCCCCC
inactive: all assays above

Cc1ccc(N(C)C)cc1
inactive: all assays above

Cc1c(C(=O)O)c(O)cc2c1C(=O)c1c(O)c([C@@H]3O[C@H](CO)[C@@H](O)[C@H](O)[C@H]3O)c(O)c(O)c1C2=O
active: [20] 3.88 µM
inactive: all other assays above

O=c1c(O)c(-c2ccc(O)c(O)c2)oc2cc(O)cc(O)c12
active: [1] 8.19 µM | [3] 11.6 µM | [5] 6.34 µM | [6] 4.11 µM | [7] 9.09 µM | [8] 9.64 µM | [9] 20 µM | [11] 14.2 µM | [13] 4.13 µM | [14] 20 µM | [15] 6.66 µM | [20] 11.5 µM
inactive: [2] | [10] | [12] | [16] | [17] | [19]

CCc1c(C(=O)NN2CCCCC2)nn(-c2ccc(Cl)cc2Cl)c1-c1ccc(Br)cc1
inactive: [1] | [3] | [5] | [6] | [9] | [10] | [12] | [13] | [16]
active: [2] 20 µM | [4] 29.9 µM | [7] 33.8 µM | [8] 20.2 µM | [11] 16.8 µM | [14] 4.55 µM | [15] 25.1 µM | [17] 0.483 µM | [18] 1.65 µM | [19] 3.39 µM | [20] 1.73 µM
